From PubChem BioAssay
Calls of active or inactive are those of the source. Unless noted, the rule behind the calls is not given here.

Legend:
[1] = compounds binding Alexa647 anti-His antibody – biochemical, small-molecule microarray, 635 nm fluorescence, artefact control for SMM control protein annotation, primary screen (AID 1128); conditions: higher = more signal;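 note: score merges feature fluorescence with signal-to-noise for each printed compound spot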
[2] = tested on: Human papillomavirus type 1a E7 protein (residues 1-88); assay: HPV1a E7 small-molecule binders, primary screen, biochemical, small-molecule microarray, residues 1-88, 635 nm (AID 1129); conditions: small-molecule microarray binding, fluorescence 635 nm; higher = more signal
[3] = molecular target: Focal adhesion kinase 1 (Homo sapiens) (UniProt Q05397); assay: PTK2 protein binding on printed compound slides – biochemical, small-molecule microarray, 635/667 nm fluorescence, BSA, DTT, primary screen (AID 1130); conditions: 635 nm fluorescence, higher = more signal;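 note: composite of spot emission at 667 nm and signal to noise over triplicate slides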
Sequence of Focal adhesion kinase 1 (Homo sapiens) (Q05397 whole entry, looked up): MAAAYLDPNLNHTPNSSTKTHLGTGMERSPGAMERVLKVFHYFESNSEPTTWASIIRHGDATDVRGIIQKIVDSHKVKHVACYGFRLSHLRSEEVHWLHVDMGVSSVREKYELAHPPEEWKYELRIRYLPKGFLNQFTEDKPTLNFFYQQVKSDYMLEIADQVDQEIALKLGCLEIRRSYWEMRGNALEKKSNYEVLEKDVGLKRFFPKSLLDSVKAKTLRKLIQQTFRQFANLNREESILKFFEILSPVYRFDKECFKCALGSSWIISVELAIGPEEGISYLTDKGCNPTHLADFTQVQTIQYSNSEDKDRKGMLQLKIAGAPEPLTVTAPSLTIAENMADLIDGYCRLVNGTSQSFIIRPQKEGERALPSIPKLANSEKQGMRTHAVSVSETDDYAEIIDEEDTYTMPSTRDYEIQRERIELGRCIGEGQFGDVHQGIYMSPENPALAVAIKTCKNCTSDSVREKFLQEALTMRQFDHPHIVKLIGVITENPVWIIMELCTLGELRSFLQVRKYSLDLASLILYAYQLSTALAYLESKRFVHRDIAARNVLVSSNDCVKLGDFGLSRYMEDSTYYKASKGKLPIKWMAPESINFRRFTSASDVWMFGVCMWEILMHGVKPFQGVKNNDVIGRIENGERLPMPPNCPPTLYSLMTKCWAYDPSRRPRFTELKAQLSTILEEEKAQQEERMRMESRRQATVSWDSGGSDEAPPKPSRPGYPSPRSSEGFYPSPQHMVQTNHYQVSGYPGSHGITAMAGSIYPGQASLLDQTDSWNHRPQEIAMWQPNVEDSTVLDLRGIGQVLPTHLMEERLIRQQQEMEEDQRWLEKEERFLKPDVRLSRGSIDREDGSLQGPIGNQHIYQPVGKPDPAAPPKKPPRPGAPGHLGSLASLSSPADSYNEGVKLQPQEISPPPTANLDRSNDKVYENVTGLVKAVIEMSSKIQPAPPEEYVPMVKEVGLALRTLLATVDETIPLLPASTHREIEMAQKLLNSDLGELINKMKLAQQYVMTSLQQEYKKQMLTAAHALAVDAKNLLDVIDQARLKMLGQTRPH

[4] = tested on: Fibrinogen (Alexa647-labelled); assay: Alexa647-fibrinogen binding to printed small molecules – biochemical, small-molecule microarray, 635/667 nm fluorescence, artefact control for SMM control-protein annotation, profiling panel (AID 1131); conditions: fibrinogen-A647 binding fluorescence, higher = more signal;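 note: z-score merges 667 nm fluorescence with per-spot signal-to-noise over triplicate slides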
[5] = molecular target: Follistatin (Homo sapiens) (UniProt P19883); assay: FST protein binding to printed compounds – biochemical, small-molecule microarray, 635/667 nm fluorescence, primary screen (AID 1132); conditions: 635 nm fluorescence, higher = more signal
Sequence of Follistatin (Homo sapiens) (P19883 whole entry, looked up): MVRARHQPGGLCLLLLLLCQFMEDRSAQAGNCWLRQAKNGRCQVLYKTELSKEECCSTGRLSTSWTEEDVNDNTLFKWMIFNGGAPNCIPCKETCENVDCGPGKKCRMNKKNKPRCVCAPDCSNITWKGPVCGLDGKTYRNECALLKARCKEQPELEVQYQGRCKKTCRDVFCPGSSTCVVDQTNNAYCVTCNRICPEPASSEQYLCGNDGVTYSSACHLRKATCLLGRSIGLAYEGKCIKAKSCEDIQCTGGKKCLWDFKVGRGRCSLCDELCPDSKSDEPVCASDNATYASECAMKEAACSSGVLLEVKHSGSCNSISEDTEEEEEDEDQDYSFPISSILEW

[6] = molecular target: Fibroblast growth factor 2 (Homo sapiens) (UniProt P09038); assay: basic fibroblast growth factor binding to printed compounds – biochemical, small-molecule microarray, 635/667 nm fluorescence, primary screen (AID 1133); conditions: FGF2, fluorescence 635/667, higher = more signal
Sequence of Fibroblast growth factor 2 (Homo sapiens) (P09038 whole entry, looked up): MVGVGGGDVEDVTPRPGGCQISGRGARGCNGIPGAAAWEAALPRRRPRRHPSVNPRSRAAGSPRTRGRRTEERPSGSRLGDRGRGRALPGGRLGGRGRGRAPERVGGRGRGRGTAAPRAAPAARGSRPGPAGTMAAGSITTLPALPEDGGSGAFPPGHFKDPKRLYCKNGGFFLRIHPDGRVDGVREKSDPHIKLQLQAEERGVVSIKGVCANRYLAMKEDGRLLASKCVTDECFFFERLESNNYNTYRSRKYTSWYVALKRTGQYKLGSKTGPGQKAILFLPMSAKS

[7] = JC-1 mitochondrial potential readout, lung cancer cells – cell-based, A549, JC-1 fluorescence, basal, 24 h, 100 nL, profiling panel (AID 1138); conditions: higher = more signal;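 note: A549 lung adenocarcinoma cells under basal conditions with no added stimulus; test concentration not given here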
Lefty1 = Lefty1 protein binding to printed compounds – biochemical, small-molecule microarray, 635/667 nm fluorescence, primary screen (AID 1139); conditions: fluorescence 635/667, higher = more signal
[8] = tested on: wheat germ agglutinin (Triticum aestivum), Alexa647-labelled; assay: Alexa647-WGA lectin binding to printed small molecules – biochemical, small-molecule microarray, 635/667 nm fluorescence, artefact control for SMM control-protein annotation, profiling panel (AID 1140); conditions: WGA-A647 binding, 635 nm fluorescence, higher = more signal;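 note: score merges 667 nm feature emission with signal to noise over triplicate slides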
[9] = molecular target: Luciferin 4-monooxygenase (Photinus pyralis) (UniProt P08659); assay: inhibition of purified Photinus pyralis luciferase – biochemical, luminescence, purified enzyme, 2006 set, primary screen (AID 1141); conditions: purified firefly luciferase, SteadyGlo luminescence, 30 min; higher = more signal, called active from +8 up or from −8 down;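 note: cell-free assay with purified firefly luciferase at 100 ng per well in PBS; test concentration not given here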
Sequence of Luciferin 4-monooxygenase (Photinus pyralis) (P08659 whole entry, looked up): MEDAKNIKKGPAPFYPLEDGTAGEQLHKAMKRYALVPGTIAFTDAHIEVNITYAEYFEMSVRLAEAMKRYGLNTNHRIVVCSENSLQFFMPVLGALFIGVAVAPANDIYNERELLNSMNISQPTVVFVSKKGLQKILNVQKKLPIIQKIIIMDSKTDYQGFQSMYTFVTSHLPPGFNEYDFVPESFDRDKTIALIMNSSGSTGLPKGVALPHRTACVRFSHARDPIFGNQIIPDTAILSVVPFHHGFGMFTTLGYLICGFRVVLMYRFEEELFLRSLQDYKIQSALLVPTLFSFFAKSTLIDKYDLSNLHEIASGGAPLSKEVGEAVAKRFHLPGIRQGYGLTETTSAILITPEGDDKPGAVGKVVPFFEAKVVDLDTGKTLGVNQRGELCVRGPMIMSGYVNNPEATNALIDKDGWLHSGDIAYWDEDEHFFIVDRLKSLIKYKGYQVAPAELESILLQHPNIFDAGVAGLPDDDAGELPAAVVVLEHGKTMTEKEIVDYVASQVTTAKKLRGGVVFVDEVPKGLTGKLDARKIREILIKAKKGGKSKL

[10] = tested on: Wnt5a (protein binding on small-molecule microarray); assay: small molecules binding Wnt5a protein – biophysical, small-molecule microarray, 635/667 nm fluorescence, primary screen (AID 1142); conditions: 635 nm fluorescence, higher = more signal;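 note: fluorescence read at 667 nm with signal to noise per printed feature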
[11] = ATP-based viability of Huh7 replicon cells – cell-based, CellTiter-Glo luminescence, basal, 48 h, cytotoxicity control for HCV replication inhibitor project, primary screen (AID 1143); conditions: higher = more signal, called active from +8 up or from −8 down;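 note: Huh7 hepatoma cells carrying a hepatitis C replication reporter with no stimulus; test concentration not given here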
[12] = Pseudomonas biofilm growth suppression – PAO1 strain, BacTiter-Glo luminescence, LB-PBS, primary screen (AID 1144); conditions: P. aeruginosa PAO1 biofilm, 12 h, higher = more signal
[13] = basal CRE-LacZ reporter activity in PC12 – cell-based, unstimulated, primary screen (AID 1145); conditions: no forskolin, luminescence, 4.5 h, higher = more signal, called active from +8 up or from −8 down
[14] = forskolin-driven CRE-LacZ activity in PC12 – cell-based, CRE-LacZ reporter, forskolin-stimulated, primary screen (AID 1146); conditions: luminescence, 4.5 h, higher = more signal, called active from +8 up or from −8 down;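 note: PC12 cells with 6xCRE LacZ reporter stimulated by forskolin 10 µM; beta-galactosidase reporter signal reflecting CREB driven transcription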
[15] = molecular target: Streptavidin (Streptomyces avidinii) (UniProt P22629); assay: compounds binding control protein streptavidin – biophysical, small-molecule microarray, 635/667 nm fluorescence, artefact control for SMM compound annotation, primary screen (AID 1147); conditions: higher = more signal;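 note: signal reflects streptavidin binding to arrayed compounds as a control protein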
Sequence of Streptavidin (Streptomyces avidinii) (P22629 whole entry, looked up): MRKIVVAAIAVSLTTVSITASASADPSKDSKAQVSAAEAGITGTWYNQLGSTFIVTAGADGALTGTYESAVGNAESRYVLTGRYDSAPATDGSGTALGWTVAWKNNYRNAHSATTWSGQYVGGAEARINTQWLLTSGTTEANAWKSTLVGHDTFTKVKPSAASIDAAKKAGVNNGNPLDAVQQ

[16] = probe aInhba binding on compound microarray – biochemical, small-molecule microarray, 635/667 nm fluorescence, primary screen (AID 1148); conditions: higher = more signal;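 note: score merges 667nm spot fluorescence with signal-to-noise for antibody binding to printed compounds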
Torsin-1A (Homo sapiens) [17] = molecular target: Torsin-1A (Homo sapiens) (UniProt O14656); assay: TOR1A wild-type binding on microarray – cell lysate, small-molecule microarray, lysate, 635/667 nm, primary screen (AID 1149); conditions: COS7 hTOR1A-WT lysate, 635 nm fluorescence, higher = more signal
Sequence of Torsin-1A (Homo sapiens) (O14656 whole entry, looked up): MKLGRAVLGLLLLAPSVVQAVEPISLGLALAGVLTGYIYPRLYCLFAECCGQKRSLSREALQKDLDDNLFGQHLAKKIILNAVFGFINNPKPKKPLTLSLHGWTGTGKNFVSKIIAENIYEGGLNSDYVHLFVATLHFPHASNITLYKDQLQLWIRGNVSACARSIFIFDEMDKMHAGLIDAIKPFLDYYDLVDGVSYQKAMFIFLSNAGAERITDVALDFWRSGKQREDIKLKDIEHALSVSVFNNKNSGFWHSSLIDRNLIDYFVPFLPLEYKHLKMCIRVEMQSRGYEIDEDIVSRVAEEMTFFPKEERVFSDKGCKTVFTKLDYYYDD

Torsin-1A (Homo sapiens) [18] = molecular target: Torsin-1A (Homo sapiens) (UniProt O14656); assay: torsin A mutant lysate binding on microarrays – cell lysate, small-molecule microarray, COS7 lysate, 635/667 nm fluorescence, primary screen (AID 1150); conditions: COS7 hTOR1A mutant lysate, 635 nm fluorescence, higher = more signal;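 note: score pools 667 nm emission and signal to noise measuring lysate protein binding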
[19] = tested on: Sonic hedgehog protein (Shh); assay: Sonic hedgehog microarray binding compounds – biochemical, small-molecule microarray, 635/667 nm fluorescence, primary screen (AID 1151); conditions: 635 nm fluorescence, higher = more signal;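 note: Shh protein binding to compounds spotted on small-molecule microarray slides; score combines spot fluorescence intensity with signal-to-noise across triplicate slides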

Row | SMILES | composite z-score [1] | composite z-score [2] | composite z-score [3] | composite z-score [4] | composite z-score [5] | composite z-score [6] | z-score [7] | composite z-score (Lefty1) | composite z-score [8] | z-score [9] | composite z-score [10] | z-score [11] | z-score [12] | z-score [13] | z-score [14] | composite z-score [15] | composite z-score [16] | composite z-score (Torsin-1A (Homo sapiens) [17]) | composite z-score (Torsin-1A (Homo sapiens) [18]) | composite z-score [19]
1 | COc1cccc([C@H]2Oc3ccc(OC)cc3C(=NO[C@H](C)c3cn([C@H](CO)Cc4ccccc4)nn3)[C@@H]2O)c1 | 0.533 | -0.323 | -0.181 | -0.095 | -0.0053 | 0.185 | -0.685 | 0.0027 | -0.124 | 0.417 (inactive) | -0.0943 | 0.474 (inactive) | 0.829 (inactive) | 3.87 (inactive) | -0.345 (inactive) | -0.706 | -0.104 | -0.0667 | 1.44 | 0.326
2 | CCOC(=O)NN=C1C[C@@H](O)[C@@H](O)[C@@H]2[C@@H]3C(=O)N(c4ccc(F)cc4F)C(=O)[C@@H]3CC[C@@H]12 | 0.508 | 0.574 | 0.252 | 0.331 | 0.519 | 0.187 | -0.389 | 0.775 | 0.455 | 1.04 (inactive) | 0.0054 | 0.176 (inactive) | 0.449 (inactive) | -0.0211 (inactive) | 0.34 (inactive) | 0.309 | -0.016 | 0.308 | 0.12 | 0.219
3 | COc1cccc([C@H]2Oc3ccc(OC)cc3C(=NO[C@@H]3O[C@H](COC(C)=O)[C@@H](OC(C)=O)[C@H](OC(C)=O)[C@H]3OC(C)=O)[C@@H]2O)c1 | 0.238 | 0.23 | 0.478 | -0.339 | -0.0006 | 0.192 | -0.172 | 0.228 | -0.639 | 0.713 (inactive) | 0.186 | -0.202 (inactive) | 0.0537 (inactive) | 0.336 (inactive) | 0.38 (inactive) | -0.0198 | -0.163 | 0.29 | 0.461 | 0.149
4 | COC(=O)CC=C[C@@H](C)[C@@H](C=NO[C@H](C)c1cn([C@@H]2COC[C@H]2O)nn1)NS(=O)(=O)c1ccc(C)cc1 | 1.41 | -0.0194 | -0.217 | 0.533 | 1.08 | 0.845 | 0.109 | 1.26 | 0.521 | 0.316 (inactive) | -0.0155 | 0.23 (inactive) | -0.668 (inactive) | 1.08 (inactive) | -0.112 (inactive) | -0.262 | 0.0173 | 0.68 | 0.429 | 0.691
5 | O=C1[C@H]2[C@H]3[C@H](O)[C@H](O)CC(=NOCc4ccccc4)[C@H]3CC[C@H]2C(=O)N1Cc1ccc2c(c1)OCO2 | -0.169 | 0.186 | -0.175 | 0.632 | 0.214 | 0.533 | -0.626 | 0.397 | 0.492 | 1.23 (inactive) | -0.0988 | -1.96 (inactive) | 1.66 (inactive) | -0.203 (inactive) | -0.915 (inactive) | 0.484 | -0.15 | 0.0874 | 0.172 | 0.394
6 | CCOC(=O)[C@H](CC(C)C)NC(=O)CCC1CC(OC(=O)NCc2ccc3c(c2)OCO3)CC2(CCCC(COC(=O)NCC(c3ccccc3)c3ccccc3)O2)O1 (stereo not given in full) | 0.423 | 0.572 | -0.2 | 0.683 | 0.669 | 0.191 | -0.025 | 1.32 | 0.61 | 0.864 (inactive) | 0.222 | -0.356 (inactive) | -0.187 (inactive) | 0.111 (inactive) | 1.67 (inactive) | -0.201 | -0.0405 | 0.0929 | 0.351 | 1.77
7 | C=CC[C@@H]1C=C[C@H](ON=C[C@@H](C)[C@H](OCc2ccccc2)C(C)C)[C@@H](CO)O1 | -0.304 | -0.324 | -0.472 | -1.67 | -0.386 | -0.178 | -0.922 | 0.521 | -0.0625 | 0.888 (inactive) | -0.2 | -1.39 (inactive) | 0.787 (inactive) | 1.31 (inactive) | 0.3 (inactive) | -1.32 | -0.238 | -0.617 | -0.396 | -0.119
8 | CC(CCN1CCCCc2nc(C)c(C)cc21)=NOC[C@@H](O)COCc1ccco1 | 0.111 | -0.91 | 0.0817 | -0.426 | 1.42 | 1.98 | 0.143 | 1.68 | -0.466 | 0.357 (inactive) | 0.59 | 0.159 (inactive) | 0.676 (inactive) | 0.662 (inactive) | 0.758 (inactive) | -0.555 | -0.15 | 3.74 | 3.23 | 2.31
9 | COc1cccc([C@H]2Oc3ccc(OC)cc3C(=NOC[C@@H](O)[C@H]3O[C@@H]4OC(C)(C)O[C@@H]4[C@H]3O)[C@@H]2O)c1 | -1.33 | 0.372 | 0.263 | 0.213 | 0.418 | 0.318 | -0.315 | 0.892 | -0.0123 | -4.03 (inactive) | 0.205 | -2.83 (inactive) | 1.12 (inactive) | 2.02 (inactive) | 0.0487 (inactive) | -0.311 | -0.105 | 0.0929 | 0.339 | 0.303
10 | CO[C@H]1COC(=O)CC=C[C@@H](C)[C@H](OC)COC(=O)CCC[C@@H]1C | 0.165 | -0.289 | -0.735 | -0.511 | 0.776 | 1.15 | -0.738 | 0.945 | -0.173 | 1.09 (inactive) | -0.0494 | -0.127 (inactive) | -0.913 (inactive) | -0.482 (inactive) | 0.0877 (inactive) | 0.0616 | -0.153 | 1.89 | 0.33 | 1.18
